The results in this text go back to PubChem BioAssay AID1851 (National Center for Advancing Translational Sciences (NCATS), 2009).

SMILES strings stand for the structures. Screen size: about 16,000 compounds; about 2,600 (16%) were called active. About 20% were inconclusive and are not listed. The call rests on the fitted dose curve; in most records, active means well fitted curve in the direction sought with a large enough effect; inconclusive means small, poorly fitted or top-dose-only effect, or effect the other way; inactive means no such curve, though single readings can be large or run the other way. A selection follows.
On the % scale 0 is the no-effect control and ±100 the full control effect.

Sequence of Cytochrome P450 2D6 (Homo sapiens) (P10635 whole entry, looked up): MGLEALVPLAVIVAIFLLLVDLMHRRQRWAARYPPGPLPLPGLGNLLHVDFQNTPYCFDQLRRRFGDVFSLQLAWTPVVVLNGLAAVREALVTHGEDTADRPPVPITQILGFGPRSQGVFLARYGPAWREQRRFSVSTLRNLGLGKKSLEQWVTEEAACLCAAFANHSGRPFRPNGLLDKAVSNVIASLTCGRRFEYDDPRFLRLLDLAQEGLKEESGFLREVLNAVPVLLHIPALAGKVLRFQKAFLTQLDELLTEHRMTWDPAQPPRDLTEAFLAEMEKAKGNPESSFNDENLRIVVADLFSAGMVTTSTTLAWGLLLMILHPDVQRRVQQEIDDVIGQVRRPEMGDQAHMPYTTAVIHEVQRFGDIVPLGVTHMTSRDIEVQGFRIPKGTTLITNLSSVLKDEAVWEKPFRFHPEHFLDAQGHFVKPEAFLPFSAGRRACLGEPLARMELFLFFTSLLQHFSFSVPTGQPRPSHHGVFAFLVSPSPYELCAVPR

The assay concerns the target Cytochrome P450 2D6 (Homo sapiens) (UniProt P10635). Description: Cytochrome panel assay with activity outcomes. The following applies: recombinant CYP, pro-luciferin dealkylation, luminescence, p450-cyp2d6; series mostly up to 57.1 µM.
Regarding `C[N+]1(C)CCc2cc(O)c(O)cc2[C@H]1Cc1ccc(O)c(O)c1`, the activity, negative = inhibition was -2.15% [at 11.4 µM] (inactive).

Consider `CO[C@H]1COC(=O)C/C=C\[C@@H](C)COC(=O)[C@@H](OCc2ccccc2)/C=C\[C@@H]1C`, for which the activity, negative = inhibition was 1.83% [at 11.4 µM] (inactive).

`CC[C@](N)(CCC(=O)O)C(=O)O`: the AC50 (as a rule, the concentration at which the activity in the assay is half-maximal) is “inactive”.

Turning to `CSc1ccc(Cl)c(C(=O)NCCOc2cc(C)ccc2C(C)C)c1`, the AC50 is 11.2 µM (active).

`O=C(O)[C@H](Cc1ccc(O)c([N+](=O)[O-])c1)N1C(=O)c2ccccc2C1=O`: the activity, negative = inhibition was 6.61% [at 11.4 µM] (inactive).

For the molecule `C#C[C@]1(O)CC[C@@H]2[C@H]3CCC4=CCCC[C@@H]4[C@@H]3CC[C@@]21C`, the AC50 entry was “inactive”.

For `COc1ccc(-n2c(=O)c(-c3ccc(Cl)cc3)nc3cnc(N4CCOCC4)nc32)cc1`, the AC50 entry was “inactive”.

As to `COc1cc(NC(=O)Cc2c(C(=O)O)[nH]c3ccccc23)cc(OC)c1OC`, the AC50 result is “inactive”.

As to `COc1ccccc1CNc1nc(-c2ccc(N(C)C)cc2)nc2ccccc12`, the AC50 was 10 µM (active).

For the molecule `CN(C)Cc1ccccc1-c1nc(N(C)C)c2ccccc2n1`, the AC50 was 2.51 µM (active).

For the molecule `O=C(c1cccc(F)c1)N1CCC2(CC1)CN(c1ccc(-c3ccccc3)cc1)C2`, the AC50 result is “inactive”.

Take `O=C(O)[C@@H]1[C@@H](C(=O)NCc2cccnc2)[C@@H]2C=C[C@@H]1O2`: the activity, negative = inhibition was 20.9% [at 11.4 µM] (inactive).

As for `O=C(O)COC(=O)Cc1ccccc1Nc1c(Cl)cccc1Cl`, the AC50 entry is “inactive”.

Regarding `Nc1c(-c2cccs2)cnn1-c1nc(-c2ccc(Cl)cc2Cl)cs1`, the AC50 result was “inactive”.

With `CN(C)CC[C@H](c1ccc(Cl)cc1)c1ccccn1`, the AC50 is 31.6 µM (active).

Take `COc1cc2c(cc1OC)C(C(=O)Nc1ccc3c(c1)OCCO3)C(c1cccnc1)N(C)C2=O` (stereo not given): the AC50 result was “inactive”.

Regarding `COCc1c(C(N)=O)nnn1-c1nonc1N`, the AC50 result was “inactive”.

With `COC(=O)c1cc(NC(=O)N2c3ccccc3Sc3ccccc32)cc(C(=O)OC)c1`, the AC50 result was “inactive”.

Take `O=c1cc(-c2ccccc2)[nH]c2nc(Cl)ccc12`: the AC50 result was “inactive”.

Regarding `Clc1ccc(Cn2c(-c3cccnc3Cl)nc3ccccc32)c(Cl)c1`, the concentration at half-maximal activity (AC50) was 7.94 µM (active).

On to `O=C(O)CCc1nc(-c2ccccc2-n2cccc2)no1`, for which the activity, negative = inhibition was -11.8% [at 11.4 µM] (inactive).

In the case of `O=C(NNS(=O)(=O)c1ccc(Cl)cc1)c1cnn(-c2ccccc2)c1-n1cccc1`, the AC50 is 2 µM (active).

In the case of `CCc1ccc(/C=C\C(=O)N2CCc3ccccc3C2)cc1`, the AC50 entry is “inactive”.

In the case of `N[C@@H](CO)C(=O)O`, the AC50 entry is “inactive”.

`CC(=O)Nc1ccc(S(=O)(=O)NCC2CCC(C(=O)N3CCN(c4ccccn4)CC3)CC2)cc1` (stereo not given): the AC50 result is “inactive”.

As to `CC(=O)Nc1c2c3c(cccc3n(C)c1=O)C(=O)c1ccccc1-2`, the AC50 entry was “inactive”.

Take `Cc1noc(C)c1-c1cc(NC2CCNCC2)ncn1`: the AC50 entry is “inactive”.

Take `COc1cccc(Nc2ncc3nc(C)c(=O)n(CCc4ccccc4)c3n2)c1`: the AC50 result was “inactive”.

For the molecule `Cc1cc(N)c2ccccc2[n+]1CCCCCCCCCCCCCC[n+]1c(C)cc(N)c2ccccc21`, the AC50 is 7.94 µM (active).

As to `O=C1CC[C@H](N2C(=O)c3ccccc3C2=O)C(=O)N1`, the AC50 result is “inactive”.
